Inhibition data for 84 molecules are collected here from PubChem BioAssay AID1645859 (Buhrlage Lab, Dana-Farber Cancer Institute and Novartis …, 2021).

In all, about 47,000 compounds went through this assay and about 95 (0.2%) were called active. The sample as a whole holds a higher share of actives than the screen did. Unmarked numbers belong to inactive results. No stated cut-off is given here; in the data, active means inhibition above about 30%; inactive means the rest.

For the assay, the target named is Ubiquitin carboxyl-terminal hydrolase isozyme L1 (Homo sapiens) (UniProt P09936). Description: inhibitors of human UCHL1 deubiquitinase (AID 1645859). The note with it: purified UCHL1, Ub-rhodamine cleavage fluorescence; at 20 µM; active compounds read high.
Sequence of Ubiquitin carboxyl-terminal hydrolase isozyme L1 (Homo sapiens) (P09936 whole entry, looked up): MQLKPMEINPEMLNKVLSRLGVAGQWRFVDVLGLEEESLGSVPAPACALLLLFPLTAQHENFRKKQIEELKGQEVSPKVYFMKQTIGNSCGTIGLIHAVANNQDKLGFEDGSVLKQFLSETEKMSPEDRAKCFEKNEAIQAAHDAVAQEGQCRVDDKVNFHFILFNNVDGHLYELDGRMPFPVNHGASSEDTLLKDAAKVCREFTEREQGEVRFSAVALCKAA
`Cc1nn(-c2ccc(Cl)cc2)c2c1C(c1cccc(Br)c1)N1C(=N2)N(C)c2c1c(=O)n(C)c(=O)n2C` (centres undefined): the inhibition is -0.542%.

Regarding `CNc1cncc(C2CCCN2S(=O)(=O)N2CCCC2)n1` (centres undefined), the inhibition is 1.24%.

Turning to `COc1cc(OC)cc(-c2nnc(NC(=O)c3ccc([N+](=O)[O-])o3)o2)c1`, the inhibition was 1.67%.

For the molecule `O=C(c1ccccn1)N1C[C@@H]2C[C@H]1C[C@@H]2NS(=O)(=O)c1ccccc1`, the inhibition is -1.88%.

For `O=C(N[C@@H]1CN(Cc2nccs2)[C@@H]2COC[C@@H]21)C1CCC1`, the inhibition is -3.31%.

As to `CC(C)NC(=O)[C@H]1CCS(=O)(=O)[C@@H]2CN(Cc3ccccc3)C[C@H]12`, the inhibition is 3.58%.

Regarding `O=C(Nc1ccc(F)cc1)c1cc(CN2CCOCC2)on1`, the inhibition is 1.96%.

Consider `Cc1cnn(CC2CCCCN2C(=O)Cc2c(C)noc2Cl)c1` (centres undefined), for which the inhibition is 0.232%.

Take `O=C(C1CCCN(S(=O)(=O)c2ccccc2)C1)N1CCN(CCc2ccccn2)CC1` (centres undefined): the inhibition is -1.48%.

For the molecule `COc1cc(Cl)c(NC(=O)c2cc(-c3ccccn3)n[nH]2)c(OC)c1`, the inhibition is 8.97%.

On to `c1ccc2c(c1)NCCC(c1ccc3c(c1)OCO3)N2` (centres undefined), for which the inhibition is -0.387%.

Consider `Cc1ccccc1NC(=O)Cc1csc2nc(-c3ccc(F)cc3)cn12`, for which the inhibition was 6.49%.

On to `COc1ccc(NC(=O)c2cnc(N3CCCC3)nc2C)cc1OC`, for which the inhibition is 2.41%.

In the case of `CCOC(=O)C1=C(COc2ccccc2C#N)NC(=O)NC1C` (centres undefined), the inhibition is -3.02%.

In the case of `Cc1ccc(C)c(S(=O)(=O)NCC(c2ccc3c(c2)CCN3C)N2CCCC2)c1` (centres undefined), the inhibition is -2.82%.

Regarding `Cc1ccc(-n2cc(-c3noc(C(=O)Nc4ccc(F)cc4C)n3)nn2)cc1`, the inhibition is 38.3% (active).

Turning to `COCCn1ccc2nc(C)c(C(=O)N3CCN(c4cc(C)ccc4C)CC3)cc2c1=O`, the inhibition was 1.94%.

Take `COc1cccc(C(=O)NC2CC(=O)N(c3ccc(F)cc3)C2)c1OC` (centres undefined): the inhibition was 0.016%.

With `Cc1cc(-c2cncnc2-c2ccc(CNC(=O)Cc3cc(F)ccc3F)cc2)on1`, the inhibition was 2.52%.

On to `O=C1CCCN1c1ccc(S(=O)(=O)N2CCc3ccccc3C2)cc1`, for which the inhibition is -1.26%.

Regarding `O=C(Cn1cnc(S(=O)(=O)N2CCc3ccccc32)c1)Nc1ccc2c(c1)OCO2`, the inhibition is -7.24%.

In the case of `O=C(NC1CC1)c1cn(-c2cc(-c3nc(C4CC4)no3)ccn2)cn1`, the inhibition is 2.22%.

Take `Cc1nc(N2CCOCC2)ncc1-c1cc(=O)[nH]c(N2CCC(Cc3ccccc3)CC2)n1`: the inhibition was 5.31%.

Turning to `CC(C)[C@H](NC(=O)[C@@H]1Cc2c([nH]c3ccccc23)C2c3ccccc3C(=O)N21)C(=O)NCCc1ccccc1` (some centres undefined), the inhibition is 0.101%.

Take `Cc1c(-c2nn3c(-c4ccco4)nnc3s2)cccc1[N+](=O)[O-]`: the inhibition was 61.3% (active).

As for `Oc1cccc2nc3c(O)cccc3nc12`, the inhibition was 28.5%.

As to `CSc1ncnc2c1sc1nc(-c3ccccc3)c3c(c12)CC(C)(C)OC3`, the inhibition was 2.83%.

Turning to `Cn1c(=O)c2c(-c3ccc(C(C)(C)C)cc3)n(-c3ccccc3Cl)cc2n(C)c1=O`, the inhibition is 3.67%.

On to `COCC(=O)N1CCN2C[C@H]1C(=O)NC[C@H]1O[C@@H](CC(=O)N[C@H]3C[C@@H](C2=O)N(Cc2ccc(OC(F)(F)F)cc2)C3)[C@H](O)[C@@H]1O`, for which the inhibition was -6.2%.

Take `N#Cc1cnc2ccccc2c1N1CCC(C(=O)N2CCCCC2)CC1`: the inhibition was -2%.

`Cc1noc(C2CN(Cc3nccs3)Cc3ccnn3C2)n1` (centres undefined): the inhibition is -2.68%.

For `CS(=O)(=O)N1CCn2c(nnc2-c2cncc(Br)c2)C1`, the inhibition was 1.7%.

Regarding `Cn1cccc1/C(C#N)=C\c1ccc2c(c1)OCO2`, the inhibition is 12.5%.

`O=C(C1CCN(c2nc3cccnc3s2)CC1)N1CCN(c2ncccn2)CC1`: the inhibition is 5.79%.

With `C/C=C(\C)C(=O)O[C@@H]1C[C@@]2(C)CC[C@H](C(C)C)[C@@]2(O)CC[C@@]1(C)O`, the inhibition is -2.54%.

For `CCOC(=O)c1noc2ncnc(Nc3ccc4c(c3)OCCO4)c12`, the inhibition is 2.47%.

In the case of `O=C(Nc1cccc(-c2cccc(F)c2)c1)C1CCN(Cc2cccc3c2OCO3)CC1`, the inhibition was 6.73%.

With `COc1cc(C2CC(=O)Nc3cc4c(cc32)OCO4)ccc1O` (centres undefined), the inhibition is -1.12%.

Regarding `Cc1ccc(C(=O)N2CCc3cc(-c4csc(NC(=O)CNc5ccccc5)n4)ccc32)cc1`, the inhibition is -0.728%.

`C=C1CCC2[C@](C)(CCC[C@]2(C)C(=O)OC)[C@H]1CCc1ccoc1/C=C/C(=O)O` (some centres undefined): the inhibition is 9.97%.

In the case of `Cc1nnc(-c2c(C)[nH]c(C)c2S(=O)(=O)NCc2ccccc2)o1`, the inhibition is -1.69%.

For the molecule `CCc1nc(SCC(=O)Nc2cccc(OC)c2)c2c(=O)n(C)c(=O)n(C)c2n1`, the inhibition is -0.222%.

With `O=C(Cn1cc(SCc2cccc(F)c2)c2ccccc21)N1CCCCCC1`, the inhibition is 7.23%.

Take `Cc1ccc(CNC(=O)CCCn2c(=O)c3sccc3n(CC(=O)OCc3ccccc3)c2=O)cc1`: the inhibition is -0.426%.

As for `COc1cccc(C2NC(=O)c3c(sc4c3CCC(C)C4)N2)c1O` (centres undefined), the inhibition was -0.199%.

With `O=C(COc1cccc2ccc(N3CCC(Cc4ccccc4)CC3)nc12)NCc1ccc(F)cc1`, the inhibition was 2.33%.

With `Cc1nc(NCCO)c2sc3nc4c(cc3c2n1)COC(C)(C)C4`, the inhibition was 3.92%.

On to `CCCN1CCC(Nc2ncnc3scc(-c4ccccc4)c23)CC1`, for which the inhibition is -1.59%.

`Cc1ccc(S(=O)(=O)N2CCC(c3nc(C(=O)N(C)C)c(C)o3)CC2)c(C)c1`: the inhibition is -3.64%.

As for `O=C1C2Cc3c([nH]c4ccccc34)C(c3ccccc3)N2C(=O)CN1C1CCCCC1` (centres undefined), the inhibition was 5.95%.

Turning to `COc1ccc(NC(=O)c2cccn3c(-c4ccc(F)cc4)nnc23)c(OC)c1`, the inhibition is -7.15%.

In the case of `Cc1cc(/C=C2/C(=N)N3C=CSC3=NC2=O)c(C)n1-c1ccc(F)cc1`, the inhibition is -13%.

As for `CC(C)(C)c1ccc(Oc2ccc(NC(=O)c3ccc4c(c3)CCO4)cn2)cc1`, the inhibition was 1.03%.

Consider `Cc1cc(NC(=O)c2ccc(C(=O)N(C3CCCCC3)C3CCCCC3)cc2)cc(C)c1O`, for which the inhibition was 4.77%.

Consider `COc1ccc(C(=O)N2CCCC(c3ccnc(=O)[nH]3)C2)cn1` (centres undefined), for which the inhibition is -1.26%.

In the case of `COc1ccc(NC(=O)C2=C(C)Nc3ncnn3C2c2cccc(OCc3ccc(F)cc3)c2)c(OC)c1` (centres undefined), the inhibition was 4.6%.

As to `CCOc1ccccc1-c1nc(-c2nnn(Cc3ccccc3)c2C)no1`, the inhibition is 7.54%.

As to `CC(C)c1ccc(C2CC(=O)c3cn[nH]c3C2)cc1` (centres undefined), the inhibition was 0.362%.

In the case of `COc1ccc(C(Nc2ccc(S(=O)(=O)NCC3CCCO3)cc2)C(=O)NCC2CCCO2)cc1` (centres undefined), the inhibition was 1.49%.

On to `Cc1ccc(CNC(=O)c2cc(=O)nc3sc(N4CCCC(C)C4)nn23)cc1` (centres undefined), for which the inhibition is 0.655%.

Regarding `CCc1nnc2ccc(C(=O)N3CCN(c4ccccn4)CC3)cn12`, the inhibition was 1.5%.

For the molecule `Cc1ccc(CN2C[C@H]3C[C@H](C(=O)NC(C)C)[C@@H](C2)O3)o1`, the inhibition is 2.08%.

Take `CCCOc1ccnc2c1c(=O)n(CC(=O)NC1CCCC1)c(=O)n2C`: the inhibition is -3.9%.

Consider `CC(C)Cc1ncc(CCCN=C(N)N)[nH]c1=O`, for which the inhibition was -8.33%.

As to `Cc1nc2c(c(=O)[nH]1)C(c1ccc(OCc3ccccc3F)cc1)CC(=O)N2` (centres undefined), the inhibition is -1.23%.

Regarding `COCCC(=O)N1CCC2(C/C=C/Cc3ccccc3OCC(=O)NCCNC2=O)CC1`, the inhibition is 3.12%.

Regarding `Cc1nc(-c2csc(S(=O)(=O)NC3CC3)c2)no1`, the inhibition was -2.36%.

Consider `Cc1nc2ccccc2n(CC(=O)NCc2ccc(OC(C)C)cc2)c1=O`, for which the inhibition is -4.18%.

As for `O=C1COC2(CCN(C(=O)C3(c4ccccc4)CCOCC3)C2)CN1c1ccc(F)cc1` (centres undefined), the inhibition is 2.68%.

Regarding `Cc1ccc(C(=O)N2CCN3Cc4ccccc4N(C)CC3C2)cc1` (centres undefined), the inhibition was -155%.

Consider `O=C1OCC2=C1C(c1ccccc1)CC(=O)N2c1cccc(F)c1` (centres undefined), for which the inhibition was -0.0471%.

With `O=C(Nc1nc2nc(-c3ccccc3)cc(=O)n2[nH]1)C1CCCCC1`, the inhibition was 4.88%.

In the case of `CCN1CCN(c2ccc(-c3nc(-c4cccc(F)c4)no3)cn2)CC1`, the inhibition was -1.45%.

Regarding `Cn1cc2nc(SCC(=O)NCc3ccc(Cl)cc3)n(CC3CC3)c(=O)c2n1`, the inhibition was -3.8%.

In the case of `CO[C@H]1C[C@@H]2CC[C@@H](C)[C@@](O)(O2)C(=O)C(=O)N2CCCC[C@H]2C(=O)O[C@H]([C@H](C)C[C@@H]2CC[C@@H](O)[C@H](OC)C2)CC(=O)[C@H](C)/C=C(\C)[C@@H](O)[C@@H](OC)C(=O)[C@H](C)C[C@H](C)/C=C/C=CC=C1C`, the inhibition is 6.78%.

For the molecule `Cc1cc(C)n2nc(C(=O)N3CCCC(c4[nH]ncc4C)C3)cc2n1` (centres undefined), the inhibition was -2.57%.

In the case of `O=C(Cc1ccccc1)Nc1ccc(-c2nc3cnccc3o2)c(O)c1`, the inhibition was 0.256%.

For `CC(C)(C)CN1CC[C@H](c2nnc(-c3cccnc3)o2)C1`, the inhibition is -3.12%.

With `O=C1N[C@H]2OCCC[C@H]2[C@H](c2cccc(CNC(=O)c3ccon3)c2)N1`, the inhibition is 1.68%.

In the case of `O=C(Cc1ccccc1Cl)Nc1ccc(N2CCOCC2)cc1`, the inhibition was 2.8%.

Consider `CN(C)c1ncc(CN2CCN(C)C(c3ccccc3)C2)cn1` (centres undefined), for which the inhibition was -0.428%.

`CC(CC(=O)N1CCc2ccccc2C1)S(=O)(=O)c1ccc2c(c1)NC(=O)CCS2` (centres undefined): the inhibition is -1.85%.

In the case of `COc1ccc(C2c3cccn3CCN2C(=O)Nc2cccs2)cc1` (centres undefined), the inhibition is -66.3%.

Turning to `Cc1nnc(OCC(=O)Nc2ccc(OC(F)(F)F)cc2)c2ccccc12`, the inhibition is 8.69%.
